Assay results: PubChem BioAssay
Calls of active or inactive are those of the source.

How the values were obtained:
[1] = binders of probe aFSTL3 on microarray, primary screen, stem cell growth factor project, biochemical, small-molecule microarray, fluorescence 635/667 (AID 1064); settings: higher = more signal;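 also: measures binding of the biotinylated anti-FSTL3 antibody to printed compounds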
[2] = binders from COS7 lysate, DM2A8 probe, primary screen, torsin A project, cell lysate, small-molecule microarray, fluorescence 635/667 (AID 1065); settings: higher = more signal, COS7 lysate expressing mutant human TOR1A
[3] = binders of probe aFGF2 on microarray, primary screen, stem cell growth factor project, biochemical, small-molecule microarray, fluorescence 635/667 (AID 1067); settings: higher = more signal;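 also: measures binding of biotinylated aFGF2 protein to printed compounds on slides; z-score merges feature fluorescence and signal-to-noise across triplicate slides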
[4] = binders of probe aFGF10 on microarray, primary screen, stem cell growth factor project, biochemical, small-molecule microarray, fluorescence 635/667 (AID 1071); settings: higher = more signal;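 also: score merges 667 nm spot intensity and signal to noise from triplicate slides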
[5] = biological target: Neurogenic locus notch homolog protein 2 (Homo sapiens) (UniProt Q04721); experiment: Notch2 binders on small-molecule microarrays, primary screen, biochemical, small-molecule microarray, 635 nm fluorescence, stem cell growth factors (AID 1073); settings: Notch2 binding, higher = more signal
[6] = biological target: Pro-neuregulin-1, membrane-bound isoform (Homo sapiens) (UniProt Q02297); experiment: NRG1 binders on small-molecule microarrays, primary screen, psychiatric disease protein project, biochemical, small-molecule microarray, fluorescence 635/667 (AID 1075); settings: NRG1 binding, 635 nm fluorescence, higher = more signal;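 also: score combines 667 nm spot fluorescence with signal to noise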
[7] = test system: Neuregulin-1 EGF-like domain; experiment: binders of neuregulin-1 EGF-like domain, primary screen, biochemical, small-molecule microarray, 635 nm fluorescence (AID 1081); settings: small-molecule microarray binding, higher = more signal;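 also: binding of the protein to compounds printed on small-molecule microarray slides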
[8] = FRG1 promoter luciferase signal modulators, primary screen, FRG1 inhibition for FSHD, cell-based, C2C12 myotubes, firefly/Renilla luciferase, luminescence (AID 1084); settings: higher = more signal, called active from +8 up or from −8 down
[9] = binders of probe aFST on microarray, primary screen, stem cell growth factor project, biochemical, small-molecule microarray, fluorescence 635/667 (AID 1086); settings: higher = more signal;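 also: score merges 667 nm fluorescence with signal-to-noise of each printed compound spot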
[10] = binders of probe aHhip on microarray, primary screen, stem cell growth factor project, biochemical, small-molecule microarray, fluorescence 635/667 (AID 1087); settings: higher = more signal;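 also: score merges spot fluorescence at 667nm with spot signal to noise ratio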

Neurogenic locus notch homolog protein 2 (Homo sapiens), sequence (Q04721 whole entry, looked up, canonical isoform): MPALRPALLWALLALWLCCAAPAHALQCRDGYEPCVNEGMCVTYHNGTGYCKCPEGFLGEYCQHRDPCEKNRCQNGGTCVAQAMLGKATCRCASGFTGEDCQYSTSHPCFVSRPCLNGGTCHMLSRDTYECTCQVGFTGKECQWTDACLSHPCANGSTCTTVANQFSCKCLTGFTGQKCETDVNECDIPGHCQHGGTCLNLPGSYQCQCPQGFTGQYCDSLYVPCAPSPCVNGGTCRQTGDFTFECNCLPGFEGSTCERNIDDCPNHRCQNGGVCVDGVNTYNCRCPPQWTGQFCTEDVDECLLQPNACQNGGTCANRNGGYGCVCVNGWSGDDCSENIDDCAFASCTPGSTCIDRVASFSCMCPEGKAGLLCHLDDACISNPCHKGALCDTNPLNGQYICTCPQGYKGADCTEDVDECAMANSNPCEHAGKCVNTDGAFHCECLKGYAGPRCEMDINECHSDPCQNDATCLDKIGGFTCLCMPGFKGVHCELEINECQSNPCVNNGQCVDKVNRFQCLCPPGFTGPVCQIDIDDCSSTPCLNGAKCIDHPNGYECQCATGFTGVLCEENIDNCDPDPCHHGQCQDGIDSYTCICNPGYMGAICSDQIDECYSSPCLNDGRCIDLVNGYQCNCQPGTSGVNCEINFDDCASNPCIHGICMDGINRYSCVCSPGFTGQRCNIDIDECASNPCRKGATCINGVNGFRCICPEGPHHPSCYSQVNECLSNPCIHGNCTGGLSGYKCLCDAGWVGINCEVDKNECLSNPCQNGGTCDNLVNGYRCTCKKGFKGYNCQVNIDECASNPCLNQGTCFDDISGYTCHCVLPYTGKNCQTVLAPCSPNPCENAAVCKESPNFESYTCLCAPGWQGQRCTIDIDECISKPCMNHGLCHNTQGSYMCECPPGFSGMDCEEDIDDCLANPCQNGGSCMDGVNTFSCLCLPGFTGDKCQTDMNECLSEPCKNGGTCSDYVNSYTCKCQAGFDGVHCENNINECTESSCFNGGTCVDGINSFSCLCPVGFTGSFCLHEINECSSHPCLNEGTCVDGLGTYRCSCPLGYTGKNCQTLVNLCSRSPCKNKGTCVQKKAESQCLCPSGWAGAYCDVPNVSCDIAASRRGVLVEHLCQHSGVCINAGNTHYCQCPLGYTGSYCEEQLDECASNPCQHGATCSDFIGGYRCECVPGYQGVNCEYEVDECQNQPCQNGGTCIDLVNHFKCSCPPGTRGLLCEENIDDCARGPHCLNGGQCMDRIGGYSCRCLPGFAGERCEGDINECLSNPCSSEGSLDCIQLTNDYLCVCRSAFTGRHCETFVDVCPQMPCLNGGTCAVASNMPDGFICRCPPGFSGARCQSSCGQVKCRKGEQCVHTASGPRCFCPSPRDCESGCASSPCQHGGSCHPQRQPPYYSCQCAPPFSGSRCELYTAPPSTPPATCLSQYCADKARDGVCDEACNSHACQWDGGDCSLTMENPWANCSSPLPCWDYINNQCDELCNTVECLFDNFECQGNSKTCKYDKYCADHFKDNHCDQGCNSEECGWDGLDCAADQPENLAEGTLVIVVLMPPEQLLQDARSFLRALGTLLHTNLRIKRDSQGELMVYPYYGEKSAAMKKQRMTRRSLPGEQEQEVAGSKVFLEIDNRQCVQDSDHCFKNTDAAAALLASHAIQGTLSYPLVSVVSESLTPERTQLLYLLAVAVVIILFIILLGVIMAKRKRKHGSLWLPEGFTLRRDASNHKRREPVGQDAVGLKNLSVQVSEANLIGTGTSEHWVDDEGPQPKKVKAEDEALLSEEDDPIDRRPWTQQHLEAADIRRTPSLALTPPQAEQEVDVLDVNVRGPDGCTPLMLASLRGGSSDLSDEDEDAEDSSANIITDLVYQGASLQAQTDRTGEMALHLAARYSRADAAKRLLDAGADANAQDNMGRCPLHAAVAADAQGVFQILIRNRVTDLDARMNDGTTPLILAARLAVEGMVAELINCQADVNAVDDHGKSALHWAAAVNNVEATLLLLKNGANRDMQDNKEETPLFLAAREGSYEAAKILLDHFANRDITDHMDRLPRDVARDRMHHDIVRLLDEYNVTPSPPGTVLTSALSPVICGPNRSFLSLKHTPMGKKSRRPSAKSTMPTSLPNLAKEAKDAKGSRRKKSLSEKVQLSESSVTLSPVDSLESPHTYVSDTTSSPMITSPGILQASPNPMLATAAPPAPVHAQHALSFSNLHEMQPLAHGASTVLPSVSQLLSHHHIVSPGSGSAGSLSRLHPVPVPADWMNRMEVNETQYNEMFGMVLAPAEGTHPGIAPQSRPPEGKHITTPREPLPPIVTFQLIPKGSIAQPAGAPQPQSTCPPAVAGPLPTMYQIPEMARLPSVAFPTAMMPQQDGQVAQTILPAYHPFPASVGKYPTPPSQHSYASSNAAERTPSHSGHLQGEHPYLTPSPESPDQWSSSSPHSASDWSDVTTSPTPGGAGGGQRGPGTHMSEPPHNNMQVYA
Pro-neuregulin-1, membrane-bound isoform (Homo sapiens), sequence (Q02297 whole entry, looked up, the tested form may be a part, canonical isoform): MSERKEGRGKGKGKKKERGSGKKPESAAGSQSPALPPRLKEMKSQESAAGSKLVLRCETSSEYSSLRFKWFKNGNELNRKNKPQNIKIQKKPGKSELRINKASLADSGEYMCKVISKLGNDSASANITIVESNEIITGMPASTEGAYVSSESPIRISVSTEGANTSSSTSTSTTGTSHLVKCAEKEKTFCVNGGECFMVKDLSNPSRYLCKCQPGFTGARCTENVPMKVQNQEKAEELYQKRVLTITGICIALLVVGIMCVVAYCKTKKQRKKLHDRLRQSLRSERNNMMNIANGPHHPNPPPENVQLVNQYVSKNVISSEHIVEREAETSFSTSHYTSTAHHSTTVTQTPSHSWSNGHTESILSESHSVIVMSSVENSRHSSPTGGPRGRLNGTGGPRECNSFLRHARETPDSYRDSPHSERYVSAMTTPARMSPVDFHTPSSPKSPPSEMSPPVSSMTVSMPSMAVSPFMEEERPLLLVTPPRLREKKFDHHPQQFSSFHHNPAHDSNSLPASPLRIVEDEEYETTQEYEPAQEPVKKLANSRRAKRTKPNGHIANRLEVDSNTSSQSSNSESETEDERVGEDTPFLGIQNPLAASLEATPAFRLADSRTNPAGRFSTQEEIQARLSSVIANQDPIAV

Row | SMILES | composite z-score [1] | composite z-score [2] | composite z-score [3] | composite z-score [4] | composite z-score [5] | composite z-score [6] | composite z-score [7] | z-score [8] | composite z-score [9] | composite z-score [10]
1 | C#CCCCON=C1C[C@@H](O)[C@@H](O)[C@@H]2[C@@H]3C(=O)N(Cc4ccccc4)C(=O)[C@@H]3CC[C@H]12 | -0.304 | 0.251 | -0.116 | 0.317 | 0.69 | 0.197 | -0.0787 | -0.0765 (inactive) | 0.149 | -0.169
2 | CC(=O)O[C@H]1C2=C(C(=O)[C@@H]3O[C@@H]31)[C@H]1C(C)O[C@@H]2[C@@]23C(=O)[C@@H]4O[C@@H]4[C@@H](O)C2=CO[C@H](C)[C@@H]13 (stereo not given in full) | -0.295 | 0.16 | -0.0314 | 0.226 | 0.166 | -0.274 | 0.377 | -1.07 (inactive) | -0.0354 | -0.0645
3 | O=C1O[C@@H](c2ccccc2)[C@@H](c2ccccc2)N2[C@@H](c3ccc(OCCO)cc3)[C@]3(C(=O)Nc4ccccc43)[C@@H](C(=O)N3CCN(c4ncccn4)CC3)[C@H]12 | 0.0612 | 0.574 | -0.0493 | 0.267 | 1.25 | 1.27 | 1.34 | -0.968 (inactive) | 0.847 | 0.106
4 | CC(C)(C)N1C(=O)[C@H]2[C@H]3[C@H](O)[C@H](O)CC(=NOCc4ccccc4)[C@@H]3CC[C@H]2C1=O | -0.0757 | 0.581 | -0.0963 | 0.805 | 1.49 | 0.583 | 1.13 | -1.4 (inactive) | 0.503 | -0.15
5 | COc1ccc(O[C@H]2C=C[C@@H](c3ccccc3)O[C@@H]2COC(=O)CCC(C)=NOCC[C@@H]2C=C[C@H](OC(C)=O)[C@@H](COC(C)=O)O2)cc1 | -0.19 | 0.779 | -0.0363 | -0.171 | -0.086 | 0.0028 | -0.183 | 1.04 (inactive) | 0.406 | 0.305
6 | CC(=O)OC[C@H]1O[C@@H](ON=C(C)CCN2CCc3nc(-c4ccccc4)c(-c4ccccc4)cc3C2)[C@H](OC(C)=O)[C@@H](OC(C)=O)[C@@H]1OC(C)=O | -0.209 | 0.217 | -0.213 | 0.958 | 1.11 | 0.817 | 0.992 | 0.66 (inactive) | 0.473 | 0.21
7 | COC(=O)[C@H](C)NC(=O)CCC1CC(OC(=O)NCCc2ccc(F)cc2)CC2(CCCC(COC(=O)NCC(c3ccccc3)c3ccccc3)O2)O1 (stereo not given in full) | -0.342 | -0.266 | -0.124 | 0.462 | 1.29 | 0.846 | 1.2 | 1.38 (inactive) | 0.107 | -0.247
8 | CCOC(=O)C[C@H]1[C@H](OC(=O)c2ccc(C(=O)c3ccccc3)cc2)[C@@H](NC(=O)c2ccc(-c3ccccc3)cc2)c2cc(OCCCO)ccc2N1C(=O)c1ccc2ccccc2n1 | -0.378 | 0.292 | -0.0685 | 0.773 | 0.643 | 0.5 | 0.927 | 0.0728 (inactive) | 0.465 | -0.193
9 | C[C@H](c1ccccc1)N1C(=O)[C@H]2[C@@H]3C(=CC[C@H]2C1=O)C(=O)[C@H]1O[C@H]1[C@H]3O | -0.518 | 0.34 | -0.135 | 0.134 | 0.582 | -0.198 | -0.133 | 14.4 (active) | 0.128 | -0.289
10 | C[C@H](c1ccccc1)N1C(=O)[C@H]2[C@H]3[C@H](O)[C@H](O)CC(=O)[C@@H]3CC[C@H]2C1=O | -0.019 | 0.242 | -0.0675 | 0.341 | 0.433 | -0.117 | 0.263 | -0.243 (inactive) | 0.0924 | 0.0274
11 | COc1ccc(O[C@H]2C=C[C@@H](c3ccccc3)O[C@@H]2COC(=O)N2CCCCC2)cc1 | -0.0055 | 0.38 | -0.0493 | -0.479 | -0.701 | -0.578 | -0.77 | -0.216 (inactive) | -0.0007 | -0.171
12 | O=C(CS)NCCCCCNC(=O)[C@@H]1C[C@@H]2C(=O)N[C@@H](Cc3ccccc3)C(=O)N2[C@@H]1c1ccc(O)cc1 | 0.154 | 0.524 | -0.0766 | 0.435 | -0.138 | 0.67 | 1.36 | 1.2 (inactive) | 0.0658 | -0.0994
13 | O=C1O[C@@H](c2ccccc2)[C@@H](c2ccccc2)N2[C@@H](c3ccccc3OCCO)[C@]3(C(=O)Nc4ccc(C#CCCO)cc43)[C@@H](C(=O)O)[C@H]12 | -1.32 | 0.638 | -0.189 | 0.798 | 0.438 | 1.84 | 1.36 | -1.28 (inactive) | -0.423 | -0.945
14 | CCCC[C@@H]1C[C@H]1[C@@H](NS(=O)(=O)c1cccc2cccnc12)c1ccc(-c2ccccc2)cc1 | 0.682 | -0.165 | 0.0011 | 0.0132 | 0.523 | 0.071 | 0.918 | 0.448 (inactive) | 0.436 | -0.0123
15 | CCOC(=O)CCN1C(=O)[C@H]2[C@H]3[C@H](O)[C@H](O)CC(=NOCc4ccccc4)[C@@H]3CC[C@H]2C1=O | -0.572 | 0.227 | -0.201 | 0.193 | 0.93 | 0.22 | 0.588 | -0.48 (inactive) | 0.0033 | -0.0645
16 | CC(C)CON=C1C[C@@H](O)[C@@H](O)[C@@H]2[C@@H]3C(=O)N([C@@H](C)c4ccccc4)C(=O)[C@@H]3CC[C@H]12 | -0.572 | -0.0881 | -0.0156 | 0.915 | 1.01 | 0.561 | 1.1 | -0.997 (inactive) | 0.629 | 0.21
17 | CCc1cc2c(nc1CC)CCN(CCC(C)=NOC(C)CN1CCCc3nc(C)c(C)cc31)C2 (stereo not given) | 0.271 | 1.29 | 0.131 | 0.16 | 1.35 | 0.408 | 1.17 | 1.04 (inactive) | 1.15 | 1.17

Row | SMILES | composite z-score [1] | composite z-score [2] | composite z-score [3] | composite z-score [4] | composite z-score [5] | composite z-score [6] | composite z-score [7] | z-score [8] | composite z-score [9] | composite z-score [10]
18 | C[C@H]1CC[C@@H](C(=O)O)N[C@@H]1c1ccc(C#CCN(C)C)cc1 | -0.326 | 0.451 | -0.0943 | 0.185 | 0.608 | 0.115 | 0.0934 | -0.794 (inactive) | 0.629 | -0.119
19 | COC(=O)[C@@H]1N=C(c2ccc(OCCCO)cc2)O[C@@H]1c1ccccc1N=[N+]=[N-] | 1.64 | 0.308 | -0.006 | -0.282 | 0.124 | 1.79 | 1.18 | 3.42 (inactive) | 0.864 | 0.189
20 | CC(=O)OC[C@H]1O[C@H](C#CCCCc2ccccc2)C=C[C@@H]1OC(C)=O | -0.0129 | 0.105 | -0.083 | 0.73 | 0.2 | 0.505 | 0.765 | -0.13 (inactive) | -0.206 | 0.351
21 | O=C1[C@H]2[C@H]3[C@H](O)[C@H](O)CC(=NO[C@@H]4O[C@H](CO)[C@@H](O)[C@H](O)[C@H]4O)[C@@H]3CC[C@H]2C(=O)N1Cc1ccccc1 | -0.466 | 1.08 | -0.074 | 0.312 | 0.595 | -0.516 | -0.9 | -0.7 (inactive) | 0.756 | -0.0994
22 | CC(=O)OC[C@H]1O[C@H](CCON=C(C)CCC(=O)OC[C@H]2O[C@H](C#Cc3ccccc3)C=C[C@@H]2Oc2ccc(C)cc2)C=C[C@@H]1OC(C)=O | -0.41 | 0.703 | -0.12 | 0.479 | -0.126 | 0.0383 | 0.359 | 0.718 (inactive) | 0.265 | -0.132
23 | C[C@@H]1C=CCC(=O)OC[C@H](C)C(=O)N[C@@H](C)C(=O)OC1 | -0.329 | 0.907 | -0.162 | 0.0108 | 0.0057 | -0.313 | -0.0497 | -0.98 (inactive) | 0.258 | -0.069
24 | COC(=O)[C@@]1(Cc2ccc(OC)cc2)[C@H]2c3cc(C(=O)N4CCCC4)n(Cc4cc(F)c(F)c(F)c4)c3C[C@H]2CN1C(=O)c1ccccc1 | 2.91 | 1.05 | 0.746 | 1.19 | 1.82 | 1.62 | 1.19 | -0.104 (inactive) | 3.01 | 1.88
25 | CO[C@@H]1COC(=O)CC=C[C@@H](C)[C@@H]2C=C[C@@H](O)[C@@H](COC(=O)CC=C[C@H]1C)O2 | -0.42 | 1.08 | -0.0861 | -0.251 | -0.716 | -0.688 | -0.523 | -0.969 (inactive) | -0.176 | -0.16
26 | COc1ccc(O[C@H]2C=C[C@@H](c3ccccc3)O[C@@H]2COC(=O)CCC(C)=NO[C@H](C)c2cn([C@@H]3COC[C@H]3O)nn2)cc1 | -0.672 | 0.518 | -0.125 | 0.323 | 0.483 | 0.489 | 0.586 | 1.39 (inactive) | 0.0701 | -0.411
27 | CN1C(=O)C2C=CC(C(O)c3ccc(Br)cc3)N(N(c3ccccc3)c3ccccc3)C2C1=O (stereo not given) | 0.519 | -0.225 | 0.301 | 0.125 | 1.09 | 0.181 | 0.985 | 0.162 (inactive) | 0.576 | -0.0618
28 | Cn1cccc1C(O)C1C=CC2C(=O)NC(=O)C2N1Nc1ccccn1 (stereo not given) | -0.177 | 0.124 | -0.179 | -0.0312 | 0.359 | 0.782 | 0.371 | 1.63 (inactive) | 0.339 | 0.0053
29 | CC(C)NC(=O)[C@@H]1c2ccccc2C(=O)N(CC23CC4CC(CC(C4)C2)C3)[C@H]1c1ccc(CO)cc1 | -0.438 | -0.0125 | -0.0277 | 0.0767 | 1.38 | 0.93 | 1.27 | -3.34 (inactive) | 0.839 | -0.434
30 | C=C(/C(=C/C[C@H](OC(C)=O)c1ccc(OCCO)cc1)c1cnc2ccccc2c1)C(C)C | -0.195 | 0.214 | -0.122 | 1.11 | 1.01 | 0.69 | 1 | 0.372 (inactive) | 0.182 | -0.333
31 | O=C(NN=C1C[C@@H](O)[C@@H](O)[C@@H]2[C@@H]3C(=O)N(c4cccc(Oc5ccccc5)c4)C(=O)[C@@H]3CC[C@@H]12)OCc1ccccc1 | 0.103 | -0.336 | -0.0891 | 0.0457 | 0.222 | 0.259 | -0.157 | 0.31 (inactive) | 0.274 | 0.2
32 | C#CCCCON=C1C[C@@H](O)[C@@H](O)[C@@H]2[C@@H]3C(=O)N(c4cccc(Oc5ccccc5)c4)C(=O)[C@@H]3CC[C@@H]12 | -0.456 | -0.666 | -0.0296 | 0.967 | 0.88 | 1.44 | 0.598 | 0.407 (inactive) | 0.319 | -0.334
33 | C#CCCCON=C1C[C@@H](O)[C@@H](O)[C@@H]2[C@@H]3C(=O)N([C@@H](C)c4ccccc4)C(=O)[C@@H]3CC[C@H]12 | -0.196 | -0.0639 | -0.127 | 0.342 | 0.76 | 0.233 | 0.755 | 0.548 (inactive) | 0.342 | -0.0994
